High-throughput results: PubChem BioAssay, Broad Institute
Compounds with a hit are over-represented: about 3% of the library has one in this group of screens.
Wnt act – activators of Wnt/beta-catenin signaling | Wnt/beta-catenin reporter cell assay, activator, plate reader | activation, % at 9.35 µM | hit rate 1.2% among 300,000; in the data active = activation above about 30%, passing the limit was not always enough; inconclusive = no clear call, values can overlap the other calls;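 also: 0% = neutral control wells and 100% = positive control wells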
esBAF inh – SWI/SNF esBAF complex inhibition | mouse ES cells, Bmi1-luciferase knock-in reporter, 24 h; 100% = twice the neutral-well signal | reporter increase, % at 12.5 µM | hit rate 2% among 350,000; in the data active = activation above about 40%; inconclusive = no clear call, values can overlap the other calls;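 also: 0% = median of the plate's neutral control wells and 100% = double that signal; a rise in the Bmi1 reporter signal indicates esBAF inhibition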
MITF act – activators of MITF-driven TRPM1 promoter activity in SK-MEL-5 cells; SK-MEL-5 TRPM1-promoter luciferase, 24 h; % of positive control, neutral wells = 0; activation, % at 12.5 µM; hit rate 0.75% among 300,000;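 active = mean activation of at least 80% with every replicate also reaching 80%; inconclusive = mean reaches 80% but some replicate falls short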;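 also: 0% = neutral control wells and 100% = parthenolide positive control wells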
C2C12 statin – suppression of simvastatin myotoxicity | rescue of ATP level, % at 7.49 µM | hit rate 0.78% among 330,000 | C2C12 myotubes + simvastatin, ATP luminescence, 48 h; scaled: DMSO 0, geranylgeraniol control 100;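 active = mean ATP rescue above about 67%, or every replicate alone reaching that limit, limit read from the data, passing the limit was not always enough; inconclusive = no clear call, values can overlap the other calls; inactive = mean under the limit and some replicate under it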;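 also: myotubes were challenged with 10 µM simvastatin during compound exposure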
Starred values were filed as active, the others as inactive; ? = inconclusive; nt = no result given.

SMILES	Wnt act	esBAF inh	MITF act	C2C12 statin
CSc1cc(-c2ccc(Cl)cc2)c(C(=O)NC(C)C)s1	5.9	-5.4	nt	130.5*
COCc1cc(C)nc(SCC(=O)Nc2ccc(C)c(C)c2)c1C#N	-1.0	43.2*	35.8	3.3
CC=Cc1ccc2n(c1=O)C[C@H]1[C@H](CO)[C@@H](C(=O)NCCC)[C@@H]2N1Cc1cccnc1 (mixture of isomers)	nt	4.1	nt	4.6
CO[C@H]1CN(C)C(=O)c2cc(NC(=O)Nc3ccccc3F)ccc2OC[C@@H](C)N(Cc2ccccc2C(=O)O)C[C@@H]1C	nt	-1.8	nt	1.4
CC(C)CC(=O)Nc1ccc2oc(-c3cccnc3)nc2c1	nt	50.5*	55.0	-10.1
CN(C)C(=O)c1cccc(-c2ccc3c(c2)[C@@H]2[C@@H](CCN2S(=O)(=O)c2cn(C)cn2)[C@H](CO)N3)c1	nt	0.5	nt	-15.0
Cn1c(SCC(=O)c2ccccc2)nnc1-c1cccnc1	4.6	32.6	nt	7.7
COc1cc(O)cc2occ(-c3ccc(O)cc3)c(=O)c12	-1.5	26.0	17.8	-2.7
CCCCc1nc(N2CCOCC2)c(C#N)c2c1COC(C)(C)C2	nt	-1.3	1.8	128.3*
COc1ccc(NC(=O)c2cc(C3CC3)on2)c(OC)c1	-3.1	53.3*	nt	23.5
COc1ccc(-c2noc(-c3cccs3)n2)cc1OC	59.6*	53.1*	nt	15.3
CC(C)c1ccc(NC(=O)C2CC3CCC2C3)cc1 (stereo unspecified)	10.7	57.1*	nt	-38.2
N#Cc1c(-c2cccnc2)c2c([nH]c1=O)-c1ccccc1OC2	43.7*	2.6	nt	6.9
CCN(CC)c1ccc(/C=N/N2CCN(Cc3ccccc3)CC2)c(O)c1	-3.3	nt	1.5	nt
CC(C)(C)c1ccc(/C=C(\c2nc3ccccc3[nH]2)S(=O)(=O)c2ccccc2)cc1	nt	-65.8	-90.4	41.1
Cc1ccc2oc(=S)n(C)c2c1	-2.4	nt	26.5	nt
COc1cc2c3c(c1)C1(C(=O)N3C(C)(C)C=C2C)C(C#N)=C(N)Oc2cc(C)oc(=O)c21 (stereo unspecified)	0.0	2.1	-5.1	113.9*
Cc1cc(C(=O)CSc2nc3ccccc3o2)c(C)n1C1CC1	nt	36.4	nt	-6.8
Clc1ccc(OCc2cc(-c3ccccc3)no2)cc1Cl	1.2	nt	30.3	nt
O=C(Nc1ccc(-c2nc3ncccc3o2)cc1)c1ccco1	27.1	nt	103.8*	nt
COc1ccc(C(=O)NCCNc2ccccc2[N+](=O)[O-])cc1	-3.2	74.3*	66.0	-3.4
Cc1ccc(-n2nc3ccc(NC(=O)C(C)C)cc3n2)cc1	-3.9	100.2*	111.1*	-2.5
CCCCOc1ccc(-c2ncc([N+](=O)[O-])cn2)cc1	39.8*	83.4*	nt	2.0
CC(=O)COc1ccc(-c2csnn2)cc1	10.1	nt	36.7	nt
COC(=O)c1cc(C#N)c(Oc2ccc(OC)cc2)nc1C	-0.6	5.9	nt	-4.8
SMILES	Wnt act	esBAF inh	MITF act	C2C12 statin
CCCC(=O)Nc1ccc2oc(-c3cncc(Br)c3)nc2c1	-1.0	11.8	96.8*	-1.6
COc1cccc(/C=N/NC(=O)c2cccs2)c1	40.1*	25.2	nt	0.1
COc1ccc(-c2noc(C3CCCN(C(=O)Nc4ccccc4)C3)n2)cc1 (stereo unspecified)	-0.5	59.1*	3.5	3.2
C[C@@H]1CN([C@@H](C)CO)C(=O)Cc2cc(NS(C)(=O)=O)ccc2O[C@H]1CN(C)CC1CCCCC1	nt	0.0	nt	15.1
CC(=O)Nc1ccccc1OCc1nnc(-c2cccs2)o1	nt	17.9	-24.4	0.4
CC(C)C#Cc1ccc2c(c1)O[C@H](CN(C)C(=O)NC(C)C)[C@H](C)CN([C@@H](C)CO)S2(=O)=O	nt	-1.9	nt	-4.9
CNC(=O)c1sc(-c2ccc(Cl)cc2)nc1C	8.1	67.5*	39.7	5.5
Cc1cccc(NC(=O)CC2CCC2)c1	nt	14.9	17.4	20.0
CCOc1nc(-c2ccc(OC)cc2)ccc1-c1noc(C)n1	nt	2.2	9.5	-8.3
O=C(Cc1ccccc1[N+](=O)[O-])NCc1ccccc1Cl	2.0	27.9	50.9	nt
O=C(COc1ccc(Cl)cc1)Nc1cccc(-c2ccc(N3CCOCC3)nn2)c1	29.9	-38.4	70.6	-30.7
COc1cc2ccccc2cc1C(=O)NC1CCCCC1	23.7	45.5*	73.9	-21.4
CN1C(=O)c2cc(NC(=O)c3cccc(F)c3)ccc2OC[C@H]2O[C@H](CC(=O)O)CC[C@@H]21	nt	-3.1	nt	0.8
O=C(C[C@@H]1CC[C@H]2[C@@H](COC[C@@H](O)CN2C(=O)c2cccnc2)O1)NC1Cc2ccccc2C1	nt	-6.7	nt	-14.6
COc1ccc(N2C(=O)c3ccccc3NC23CCC(C)CC3)cc1 (stereo unspecified)	nt	nt	64.7	nt
CC(=O)Nc1ccc(-c2nnc(SCC(=O)Nc3ccc4c(c3)oc3ccccc34)n2C)cc1	26.9	53.4*	nt	1.3
Cc1cc(N2CCC(C(=O)NC3CC3)CC2)nc(-c2ccccc2)n1	nt	0.5	nt	nt
CCN(c1ccccc1)c1nc2ccsc2c(=O)s1	nt	25.9	17.1	9.7
O=C(Oc1ccccc1N1CCOCC1)c1sccc1Br	44.7*	2.7	nt	-8.6
COc1ccccc1C(=O)Nc1nnc(SCC(=O)NC2CCCC2)s1	nt	-4.6	91.1*	6.9
Cc1ccc2nc(N/N=C/c3ccccc3F)nc(-c3ccccc3)c2c1	1.9	nt	14.5	nt
C=CCSc1n[nH]c(-c2ccc(OCCCC)cc2)n1	-1.7	47.5*	66.5	-58.9
O=[N+]([O-])c1cccc(-c2nc(-c3ccccc3)no2)c1	nt	73.4*	21.7	3.9
Cc1noc(C)c1NC(=O)Nc1ccc2c(c1)CC(=O)N([C@@H](C)CO)C[C@@H](C)[C@H](CN(C)C(=O)Nc1ccc(F)cc1)O2	nt	2.7	nt	-8.4
O=C(OCCOc1ccc(Br)cc1)c1cnccn1	nt	-1.2	1.0	117.1*
SMILES	Wnt act	esBAF inh	MITF act	C2C12 statin
O=C(/C=C/c1ccc(O)c(O)c1)c1ccccc1O	46.6*	nt	65.0	nt
CCOC(=O)c1sc(NC(=O)Nc2cccc(Cl)c2)cc1C	35.4*	nt	59.8	nt
Cc1ccc(S(=O)(=O)N[C@H]2CC[C@H](CC(=O)NCCc3ccncc3)O[C@H]2CO)cc1	nt	1.3	nt	0.5
CC1CCc2sc(C(=O)N3CCC(C(N)=O)CC3)cc2C1 (stereo unspecified)	36.4*	34.4	nt	-0.2
CCC1(C)Nc2ccccc2C(=O)N1O (stereo unspecified)	nt	5.7	5.9	117.8*
CC(=Cc1cccs1)C(=O)c1ccccc1	-3.9	nt	nt	nt
O=C(CNC1CCCCC1)N1CCc2ccccc2C1	-3.0	nt	nt	nt
